Compound activity: PubChem BioAssay, National Center for Advancing Translational Sciences (NCATS)
ATXN viability: viability counter-screen for ATXN expression inhibitors. Potency, µM (doses to about 56.7 µM), actives largely listed as cytotoxic. 400,000 tested, 0.49% active. S2 cells (HEK-293 line with an ATXN2-luciferase reporter) viability, CellTiter-Fluor protease fluorescence, 24 h. AID 651635; also: nearly all actives have a fitted effect of over 40% in size
HT1080-NT tox: kills 2HG-producing HT-1080-NT fibrosarcoma cells; HT-1080-NT fibrosarcoma viability, CellTiter-Glo ATP luminescence, 48 h; Potency, µM (highest dose often 46.1 µM), for inactives: top-dose activity, negative = less viability, usual class: cytotoxic; 360,000 tested, 1.6% active; AID 686970;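 also: NT is the 2HG producing partner of a matched IDH1 knockdown line; 0% = DMSO-treated cells and -100% = media-only wells without cells; nearly all actives have a fitted effect of over 55% in size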
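Viability of the 2HG-overproducing fibrosarcoma line after 48 hours of compound exposure at 37 degrees C was determined by luminescence with CellTiter-Glo, and concentration-effect curves were then fitted and categorized.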
KB-V1 MDR tox: KB-V1 MDR subline cytotoxicity; KB-V1 MDR cells viability, CellTiter-Glo, 72 h; AID 1347076; Potency, µM (top dose mostly 46.1 µM), usual class: cytotoxic; 400,000 tested, 3.4% active; also: % is scaled to controls: 0 for no effect and ±100 for the full control effect; nearly all actives have a fitted effect of over 60% in size
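In this primary screen, KB-V1 cells overexpressing P-gp are incubated with library compounds (lowest to highest concentration) for 72 h at 37 degrees C before a luminescent ATP viability read.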
KB-3-1 tox: KB-3-1 parental cell cytotoxicity. KB-3-1 viability, CellTiter-Glo ATP luminescence, 72 h. Potency, µM (highest dose often 46.1 µM), hits mostly cytotoxic. 400,000 tested, 1.4% active; also: % is scaled to controls: 0 for no effect and ±100 for the full control effect; nearly all actives have a fitted effect of over 60% in size
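KB-3-1 cells, DMEM (no phenol red) + 10% FBS; compound by pin transfer, 72 h, 37 °C. Readout: CellTiter-Glo luminescence after 10 min. Data normalized, curve-fitted.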
ATXN2 expr inh: reduces ATXN2 reporter expression in HEK-293 cells; 360,000 tested, 0.72% active; AID 1745845; HEK-293 ATXN2-luciferase reporter, luminescence, 24 h; Potency, µM (highest dose often 57 µM), for inactives: top-dose activity change, negative = inhibition, most hits filed as inhibitors; also: % is scaled to controls: 0 for no effect and ±100 for the full control effect; nearly all actives have a fitted effect of over 55% in size
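ATXN2-luciferase reporter cells (luciferase flanked by upstream and downstream ATXN2 gene portions) were treated 24 h at 37 °C with compounds at up to 57 uM. SteadyGlo luminescence gave expression; GF-AFC fluorescence gave viability.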
HT1080 IDH1KD tx: HT-1080 IDH1 knockdown cell toxicity (counter line); HT-1080 IDH1 knockdown viability, ATP luminescence, 48 h; Potency, µM (titrated, usually from 46.1 µM), without a hit: top-dose activity, negative = toxicity, actives largely listed as cytotoxic; 360,000 tested, 2% active;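 also: 0% = DMSO wells and -100% = cell-free medium wells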
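Knockdown cells (IDH1KD HT-1080) received compounds 2 h after plating at 750 cells/well and were kept 48 h at 37 °C in 5% FBS RPMI. A CellTiter-Glo luminescence read gave % activity for curve fitting.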
* = called active by the depositor. Only some compounds are listed: those with a hit (about 6.2% of all), similar ones and a draw of the others. Calls follow the shape of the dose curve; as a rule, active = well fitted curve in the direction sought with a large enough effect; inconclusive = small, poorly fitted or top-dose-only effect, or another doubt; inactive = no such curve, though single readings can be large; an effect the other way counts as inactive or inconclusive. Potency is read from the fitted curve at half-maximal effect.

How did CC(C)(C)c1ccc(OCc2cc(=O)n3c4c(sc3n2)CCCC4)cc1 do in these assays?
ATXN viability: inactive; KB-V1 MDR tox: inactive; KB-3-1 tox: inactive; ATXN2 expr inh: 5%

What do the screens show for `Cc1nn2c(NCCCn3ccnc3)cc(C(C)C)nc2c1-c1ccccc1`?
ATXN viability: inactive; HT1080-NT tox: 15µM*; KB-V1 MDR tox: inconclusive; KB-3-1 tox: inactive; ATXN2 expr inh: -36%; HT1080 IDH1KD tx: inconclusive

Results for CC(=O)Nc1ccccc1-c1nc(CNC(=O)c2cc(C)ccc2C)c(C)o1 ?
ATXN viability: inactive

How did CC(=O)Nc1ccc(OCCCN2CCC(C(O)(c3ccccc3)c3ccccc3)CC2)cc1 do in these assays?
ATXN viability: inconclusive; HT1080-NT tox: -24%; KB-V1 MDR tox: inactive; KB-3-1 tox: inactive; ATXN2 expr inh: -1%; HT1080 IDH1KD tx: inconclusive

Results for COC(=O)CSc1c(-c2ccccc2)c2cc(Cl)ccc2[nH]c1=O ?
ATXN viability: inactive; HT1080-NT tox: 6%; KB-V1 MDR tox: inactive; KB-3-1 tox: inactive; ATXN2 expr inh: 6%; HT1080 IDH1KD tx: 1%

What do the screens show for `N#CN=c1snc(-c2ccccc2)n1-c1ccc(Br)cc1`?
KB-V1 MDR tox: inactive; KB-3-1 tox: inconclusive

What do the screens show for `O=C(C[N+]12CCCc3cccc(c31)CCC2)c1ccc2ccccc2c1`?
KB-V1 MDR tox: inactive; KB-3-1 tox: inconclusive

How did CC/C(C)=N\Nc1nc(-c2cc3cc(OC)ccc3oc2=O)cs1 do in these assays?
ATXN viability: inactive; HT1080-NT tox: inconclusive; KB-V1 MDR tox: inactive; KB-3-1 tox: inactive; ATXN2 expr inh: -13%; HT1080 IDH1KD tx: 15µM*

What do the screens show for `Nc1ccc(N2CCN(c3ccc(F)cc3)CC2)cc1`?
ATXN viability: inconclusive; HT1080-NT tox: -17%; KB-V1 MDR tox: inactive; KB-3-1 tox: inactive; ATXN2 expr inh: inconclusive; HT1080 IDH1KD tx: -18%

What do the screens show for `CCN(CCCNC(=O)CC(C(=O)N1CCc2ccccc21)n1ccnc1)c1cccc(C)c1` (centres undefined)?
ATXN viability: inactive; HT1080-NT tox: -2%; KB-V1 MDR tox: 12µM*; KB-3-1 tox: inactive; ATXN2 expr inh: 0%; HT1080 IDH1KD tx: inconclusive

What do the screens show for `NC(N)=N/N=C/c1ccc(OCc2ccc(Cl)cc2)cc1`?
ATXN viability: 32µM*; HT1080-NT tox: 16µM*; KB-V1 MDR tox: 21µM*; KB-3-1 tox: inactive; ATXN2 expr inh: inconclusive; HT1080 IDH1KD tx: inconclusive

How did CCOCc1c(C(=O)Nc2cc(OCC)c(N3CCOCC3)cc2OCC)oc2ccccc12 do in these assays?
ATXN viability: inactive; HT1080-NT tox: -2%; KB-V1 MDR tox: inactive; KB-3-1 tox: inactive; ATXN2 expr inh: 6%; HT1080 IDH1KD tx: 10%

How did OC(CN1CCN(Cc2ccccc2)CC1)Cn1c2ccccc2c2ccccc21 (centres undefined) do in these assays?
ATXN viability: inactive; HT1080-NT tox: inconclusive; KB-V1 MDR tox: 23µM*; KB-3-1 tox: inconclusive; ATXN2 expr inh: -15%; HT1080 IDH1KD tx: inconclusive

Results for COc1cc(OC)c(NC2=CC(=O)C(=O)c3ccccc32)cc1Cl ?
ATXN viability: 18µM*; HT1080-NT tox: 21µM*; KB-V1 MDR tox: 4.1µM*; KB-3-1 tox: 4.6µM*; HT1080 IDH1KD tx: 8.2µM*

How did O=C(C1CCCN(S(=O)(=O)c2cccc3nsnc23)C1)N1CCN(c2ccccc2)CC1 (centres undefined) do in these assays?
ATXN viability: inconclusive; KB-V1 MDR tox: inactive; KB-3-1 tox: inconclusive; ATXN2 expr inh: inconclusive

How did O=C(NC1=NCCS1)c1cc(-c2cccc(Br)c2)nc2ccccc12 do in these assays?
ATXN viability: inactive; HT1080-NT tox: -1%; KB-V1 MDR tox: 15µM*; KB-3-1 tox: inconclusive; ATXN2 expr inh: 7%; HT1080 IDH1KD tx: -18%

How did CCN(CC)S(=O)(=O)c1ccc(NC(=O)CN(c2ccccc2)S(=O)(=O)N(C)C)cc1 do in these assays?
ATXN viability: inactive; KB-V1 MDR tox: inconclusive; KB-3-1 tox: inactive; ATXN2 expr inh: -11%

How did CCCCCNc1nc2c(-c3ccccc3)nnn2c2ccccc12 do in these assays?
ATXN viability: inactive; KB-V1 MDR tox: inactive; KB-3-1 tox: inactive; ATXN2 expr inh: 5%

Results for COc1ccccc1N1CCN(S(=O)(=O)CCNC(=O)CCCc2ccccc2)CC1 ?
ATXN viability: inconclusive; HT1080-NT tox: -10%; KB-V1 MDR tox: inconclusive; KB-3-1 tox: inactive; ATXN2 expr inh: -7%; HT1080 IDH1KD tx: -1%

Results for C=CCn1c(=N)n(CC(=O)c2ccc(Cl)cc2)c2ccccc21 ?
ATXN viability: inactive; HT1080-NT tox: -18%; KB-V1 MDR tox: inactive; KB-3-1 tox: inactive; ATXN2 expr inh: -8%; HT1080 IDH1KD tx: -28%

How did Clc1ccccc1OCCn1cnc2ccccc21 do in these assays?
ATXN viability: inactive; HT1080-NT tox: 9%; KB-V1 MDR tox: 21µM*; KB-3-1 tox: inactive; ATXN2 expr inh: 23%; HT1080 IDH1KD tx: 3%

What do the screens show for `CCOC(=O)CSc1nc2ccc(NC(=O)c3ccc(F)cc3)cc2s1`?
ATXN viability: inactive; KB-V1 MDR tox: inactive; KB-3-1 tox: inactive; ATXN2 expr inh: 4%

Results for CCc1ccc(C(=O)c2cn(CC(=O)Nc3ccc4c(c3)OCCO4)c3ccc(CC)cc3c2=O)cc1 ?
ATXN viability: inactive; KB-V1 MDR tox: inactive; KB-3-1 tox: inactive; ATXN2 expr inh: 14%

Results for Cc1ccc(NNC(=O)CCc2ccccc2)c(C)c1 ?
ATXN viability: inactive; HT1080-NT tox: inconclusive; KB-V1 MDR tox: inactive; KB-3-1 tox: inactive; ATXN2 expr inh: 2%; HT1080 IDH1KD tx: 26µM*

Results for COC(=O)[C@]12CCC(C)(C)C[C@@H]1[C@@H]1C(=O)C=C3[C@@]4(C)C=C(C#N)C(=O)C(C)(C)[C@@H]4CC[C@@]3(C)[C@]1(C)CC2 ?
ATXN viability: 2.5µM*; ATXN2 expr inh: 1.7µM*

What do the screens show for `CCn1c(SCC(N)=O)nc2c(c1=O)C1(CCCC1)Cc1ccccc1-2`?
ATXN viability: inactive; HT1080-NT tox: 4%; KB-V1 MDR tox: inactive; KB-3-1 tox: inactive; ATXN2 expr inh: -3%; HT1080 IDH1KD tx: 0%

What do the screens show for `O=C1c2ccc3c4c(ccc(c24)C(=O)N1c1cccc(O)c1)C(=O)N(c1cccc(O)c1)C3=O`?
ATXN viability: inconclusive; HT1080-NT tox: inconclusive; KB-V1 MDR tox: inactive; KB-3-1 tox: 16µM*; HT1080 IDH1KD tx: inconclusive

What do the screens show for `N#Cc1cnn2c(-c3cccc(C(F)(F)F)c3)ccnc12`?
ATXN viability: inactive; HT1080-NT tox: 1%; KB-V1 MDR tox: inactive; KB-3-1 tox: inactive; HT1080 IDH1KD tx: 0%

Results for CCS(=O)(=O)c1cccc(-c2cc(C(=O)NC3CCN(C)CC3)c(C)c3[nH]c4ncc(C)cc4c23)c1 ?
ATXN2 expr inh: 1.9µM*
